Each structure is given as a SMILES string. In all, about 52,000 compounds went through this assay and about 1,700 (3.3%) were called active. The sample holds actives, similar compounds and a random draw of the others, so the mix is not that of the screen. Values without a mark were called inactive. Cut-off read from the data, not from the text of the source: active = survival mostly below about 52% (no sharp cut-off); inactive = mostly above about 56%.

In PubChem BioAssay AID463173 (ICCB-Longwood Screening Facility, Harvard Medical School, 2010) one finds survival data, which are given here for 25 molecules.

The test system of this assay is Wild type. In words: growth inhibition of S. aureus wild type versus tarO mutant, primary screen, teichoic acid synthesis inhibitors, RN4220, OD600 (AID 463173). The conditions noted are these: S. aureus RN4220 wild type/DeltatarO growth, OD600, 18 h, stronger effect = lower value, screened at 18.75 µg/mL (by protocol).
Regarding `CCCc1nc2sc3c(N4CCC(C)CC4)ncnc3c2c2c1CCCC2`, the survival was 75%.
As for `COc1cccc(OC)c1C(=O)Nc1cccc(-c2cn3ccsc3n2)c1`, the survival is 72%.
`Cc1ccccc1C(=O)NC1CCN(CC(=O)NC(C)(C)C)CC1`: the survival was 100%.
For `Cc1ccccc1CN1CCCN(CC(=O)Nc2ccc3c(c2)OCCO3)S1(=O)=O`, the survival is 72%.
Regarding `COc1ccc(N(Cc2cccs2)C(=O)c2ccc(OCC(C)C)cc2)cc1`, the survival was 113%.
The figure for `CCN(CC)C(=O)C(C(F)(F)F)C(F)(F)F` is 103%.
On to `COc1ccc(-c2noc(CN(C(=O)c3ccc(C)cc3C)C(C)C)n2)cc1`, for which the survival is 0% (active).
Consider `COc1ccccc1CNc1nc2ccccc2c2nc(-c3cccc(C)c3)nn12`, for which the survival was 9% (active).
As for `COc1ccc(-c2noc(CCC(=O)N(C)c3ccccc3C)n2)cc1`, the figure is 71%; as for `Cc1ccc(S(=O)(=O)N2CCN(Cc3ccc4c(c3)OCO4)CC2)cc1`, 64%.
On to `O=C(Nc1cccc(C(F)(F)F)c1)c1cc(-c2ccc(Cl)s2)nc2ccccc12`, for which the survival was 100%.
Consider `CC1CCN(S(=O)(=O)c2cc(C(=O)Nc3ccc(Br)cc3F)n(C)c2)CC1`, for which the survival is 77%.
Regarding `O=C1C2C3C=CC(C3)C2C(=O)N1c1ccc2c(c1)OCO2` (stereo not given), the survival is 94%.
As for `Fc1ccc(Nc2ncnc3c2nc2n3CCCCC2)c(F)c1`, the figure is 14% (active); as for `Oc1ccc(NCc2ccc(OCc3ccccc3Cl)cc2)cc1`, -4% (active).
As for `Cc1cccc(NC(=O)CSc2nc3ccccc3nc2N2CCOCC2)c1C`, the figure is 65%; as for `COc1ccc(CNC(=O)CCS(=O)(=O)c2ccc3c(c2)CC(C)N3C(=O)C2CC2)cc1` (stereo not given), 76%; as for `CCOc1ccc(NC(=O)c2cnn3c2NC(c2ccccc2)=CC3c2cccc(OC)c2OC)cc1` (stereo not given), 85%.
`Cc1cc(C)c(NC(=O)c2sc3nc(C)cc(C)c3c2N)c(C)c1`: the survival is 73%.
Take `O=C1NC(=Nc2ccccc2)S/C1=C\c1ccc(C(=O)O)cc1`: the survival was 113%.
As for `CCn1cc(C(=O)Nc2ccccc2)c(=O)c2ccc(C)nc21`, the figure is 111%; as for `COC(=O)c1scc(-c2ccc(C)cc2)c1S(=O)(=O)N1CCN(c2cccc(OC)c2)CC1`, 53%; as for `CC1(c2ccc(Cl)cc2)CC(C)(C)N(C(=O)c2cccc(F)c2)c2ccccc21` (stereo not given), 7% (active).
On to `COc1ccc(CCNC(=O)c2cc(=O)[nH]c3ccc(S(=O)(=O)N4CCCCC4C)cc23)cc1OC` (stereo not given), for which the survival was 127%.
As to `Cc1ccc(C)c(Cn2c(C(C)NC(=O)c3ccc(F)cc3)nc3ccccc32)c1` (stereo not given), the survival was 83%.
